Assay results reported in the OligoGym collection.

target: TMEM22; experiment: pooled miR-30 sensor sort-seq; sequence = guide strand; conditions: shRNA
Further: reference of the scale not given here.

| Sequence | sensor-assay potency score (higher = more potent) |
| --- | --- |
| TATAACACAAAAGACATTCATA | -0.457 |
| TTTTTTTCTGCAAAGCTCTGGA | 0.243 |
| TAACACACAACTAACACAGATA | -0.611 |
| TAAAAGAAGAGTCGTAATCTGT | -0.127 |
| TTTCTTTGGATTTTCCTCCATA | -0.74 |
| TTAACAAAGAATTGTCTTCATC | -1.39 |
| TAGTATTTCCTGGTAGTCCTGC | -0.0251 |
| ATTGTCTTCATCAACAATGTTT | -0.906 |
| TTCACCATCACTGTGTTGGGAT | 0.611 |
| TTGATCATTGGGTCTTCTGTTG | -0.772 |
| TTGTCCAATCTCATTGATCATT | -1.19 |

target: TMEM231; experiment: as above; conditions: shRNA

| Sequence | sensor-assay potency score (higher = more potent) |
| --- | --- |
| TTAAAATGTAACATGTCCGTCT | 0.405 |
| TGAGGTCGTAGTCATAGGCAAA | -1.58 |
| AACACGAAGATCTTGATTCTTT | -0.0929 |
| TTACCATCTCCCAGAATCCTGG | -0.723 |
| TAGGCCACCACAGCTCAGCGGC | -1.06 |
| TTCTCTAGTCGAAACGAGCGGG | 0.0646 |
